Experimental data reported in PubChem BioAssay (Tox21).
Results filed as inconclusive are left out. The source made the active and inactive calls. The call rests on the fitted dose curve; in most records, active means well fitted curve in the direction sought with a large enough effect in the repeat runs; inconclusive means weak or mixed curves; inactive means no such curve, though single readings can be large; an effect the other way counts as inactive or inconclusive.

Experiment: Human pregnane X receptor (PXR) small molecule agonists, qHTS cell viability counter screen (AID 1346977); further: nearly all actives have a fitted effect of over 50% in size; further: potency means the concentration at half of the fitted maximal effect
Conditions: PXR-Luc HepG2 viability, CellTiter-Fluor, 24 h; series mostly up to 92.4 µM; activity change, negative = cytotoxicity: at the top concentration
In short: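 After a 5hr pre-incubation, PXR-Luc HepG2 cells received compounds plus positive control in DMSO and were kept 24hr at 37C. Cell viability was quantified by fluorescence from CellTiter-Fluor added for the final hour.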
On the % scale 0 is the no-effect control and ±100 the full control effect.

Compound | activity change, negative = cytotoxicity | Potency
COCC(=O)N(c1c(C)cccc1C)N1CCOC1=O | 2.72% (inactive) | –
CCCCOC(=O)[C@@H](C)Oc1ccc(Oc2ccc(C#N)cc2F)cc1 | 0.101% (inactive) | –
OCCBr | -3.41% (inactive) | –
O=NN1CCCCC1 | 8.66% (inactive) | –
CNC(=O)Oc1ccccc1C1OCCO1 | 13.9% (inactive) | –
Cc1nnc2n1-c1sc(CCC(=O)N3CCOCC3)cc1C(c1ccccc1Cl)=NC2 | 1.77% [at 42.5 µM] (inactive) | –
OC(Cn1cncn1)(c1ccc(F)cc1)c1ccccc1F (stereo unspecified) | 7.87% (inactive) | –
CC(C(=O)c1ccccc1)N(C)C (stereo unspecified) | 14.3% [at 42.5 µM] (inactive) | –
O=[N+]([O-])c1cccc2cccnc12 | 7.05% (inactive) | –
CC1=NNC(=O)N(/N=C/c2cccnc2)C1 | 8.82% (inactive) | –
C[C@]12CC[C@H]3[C@@H](CC=C4C[C@@H](O)CC[C@@]43C)[C@@H]1CC[C@@H]2O | 12.4% [at 42.5 µM] (inactive) | –
O=[N+]([O-])c1cc(Cl)c(Cl)c(Cl)c1 | 3.81% (inactive) | –
C[C@]1(O)CC[C@H]2[C@@H]3CCC4=CC(=O)CC[C@]4(C)[C@@]3(F)[C@@H](O)C[C@@]21C | -4.76% (inactive) | –
c1ccc(N2CCNCC2)cc1 | 14.5% [at 42.5 µM] (inactive) | –
O=C1c2ccccc2C(=O)c2ccccc21 | 8.57% [at 19 µM] (inactive) | –
ClC(Cl)Br | -3.71% (inactive) | –
OCCSCSCCO | -1.7% (inactive) | –
CCC(C)(C)c1cc(-n2nc3ccccc3n2)c(O)c(C(C)(C)CC)c1 | -0.358% (inactive) | –
CCCCc1ccc(O)cc1 | -1.49% (inactive) | –

Compound | activity change, negative = cytotoxicity | Potency
O=C1CN2CCOC2(c2ccccc2Cl)c2cc(Cl)ccc2N1 (stereo unspecified) | 0.882% [at 42.5 µM] (inactive) | –
CC(=O)CCc1ccc2c(c1)OCO2 | 0.947% (inactive) | –
O=C(O)c1cccc(Cl)c1 | 16.7% (inactive) | –
c1cc[c]([Hg][c]2ccccc2)cc1 | – | 68.6 µM (active)
[Cl][Sn]([Cl])([Cl])[Cl] | 18.1% (inactive) | –
CCCSC(=O)Cl | -0.829% (inactive) | –
CNC(=O)O/N=C(\C)SC | 11.4% (inactive) | –
Cc1nc(N)nc(N)n1 | 4.98% (inactive) | –
CC(COc1ccc(Oc2ccccc2)cc1)Oc1ccccn1 (stereo unspecified) | 3% (inactive) | –
ClCC(Cl)Cl | -2.79% (inactive) | –
CC(Oc1ccc(Oc2ncc(C(F)(F)F)cc2Cl)cc1)C(=O)O (stereo unspecified) | -3.47% (inactive) | –
N#CCBr | -1.27% (inactive) | –
CS(=O)(=O)c1cc(C(F)(F)F)ccc1C(=O)c1cnoc1C1CC1 | 13.7% (inactive) | –
CSc1nc(N=[N+]=[N-])nc(NC(C)C)n1 | 4.43% (inactive) | –
CCc1cc2c(s1)-n1c(C)nnc1CN=C2c1ccccc1Cl | -0.773% [at 42.5 µM] (inactive) | –
CCCCOC(=O)c1ccccc1N | -6.54% (inactive) | –
O=[N+]([O-])c1ccc2c3c(cccc13)CC2 | -14.5% (inactive) | –
CC(Cl)(Cl)[N+](=O)[O-] | 0.699% (inactive) | –

Experiment: Caspase-3/7 induction in HepG2 cells by small molecules, qHTS assay (AID 1346978); further: nearly all actives have a fitted effect of over 15% in size
Conditions: HepG2 caspase-3/7 activation, Caspase-Glo luminescence, 17 h; series mostly up to 92.4 µM; caspase activation: at the top concentration
In short: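 Wild-type HepG2 cells, 2,000/well, settled 5 hr at 37 C and 5% CO2, then compound-treated for 17 hr; caspase-3/7 activity read by luminescent Caspase-Glo 3/7 after 30 min at room temperature.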

Compound | caspase activation
COCC(=O)N(c1c(C)cccc1C)N1CCOC1=O | -0.0188% (inactive)
CCCCOC(=O)[C@@H](C)Oc1ccc(Oc2ccc(C#N)cc2F)cc1 | -1.28% (inactive)
OCCBr | 0.504% (inactive)
O=NN1CCCCC1 | 0.987% (inactive)
CNC(=O)Oc1ccccc1C1OCCO1 | 0.0024% (inactive)
Cc1nnc2n1-c1sc(CCC(=O)N3CCOCC3)cc1C(c1ccccc1Cl)=NC2 | 3.11% [at 42.5 µM] (inactive)
OC(Cn1cncn1)(c1ccc(F)cc1)c1ccccc1F (stereo unspecified) | -1.19% (inactive)
CC(C(=O)c1ccccc1)N(C)C (stereo unspecified) | 0.165% [at 42.5 µM] (inactive)
O=[N+]([O-])c1cccc2cccnc12 | 0.676% (inactive)
CC1=NNC(=O)N(/N=C/c2cccnc2)C1 | -1.27% (inactive)
C[C@]12CC[C@H]3[C@@H](CC=C4C[C@@H](O)CC[C@@]43C)[C@@H]1CC[C@@H]2O | -0.68% [at 42.5 µM] (inactive)
O=[N+]([O-])c1cc(Cl)c(Cl)c(Cl)c1 | -0.18% (inactive)
C[C@]1(O)CC[C@H]2[C@@H]3CCC4=CC(=O)CC[C@]4(C)[C@@]3(F)[C@@H](O)C[C@@]21C | -0.817% (inactive)
c1ccc(N2CCNCC2)cc1 | -0.257% [at 42.5 µM] (inactive)
O=C1c2ccccc2C(=O)c2ccccc21 | -0.684% [at 19 µM] (inactive)
ClC(Cl)Br | -0.981% (inactive)
OCCSCSCCO | -2.01% (inactive)
CCC(C)(C)c1cc(-n2nc3ccccc3n2)c(O)c(C(C)(C)CC)c1 | 2.12% (inactive)
CCCCc1ccc(O)cc1 | 2.84% (inactive)

Compound | caspase activation
O=C1CN2CCOC2(c2ccccc2Cl)c2cc(Cl)ccc2N1 (stereo unspecified) | 0.0726% [at 42.5 µM] (inactive)
CC(=O)CCc1ccc2c(c1)OCO2 | -1.87% (inactive)
O=C(O)c1cccc(Cl)c1 | -3.15% (inactive)
c1cc[c]([Hg][c]2ccccc2)cc1 | 1.15% (inactive)
[Cl][Sn]([Cl])([Cl])[Cl] | 0.732% (inactive)
CCCSC(=O)Cl | 0.283% (inactive)
CNC(=O)O/N=C(\C)SC | -0.544% (inactive)
Cc1nc(N)nc(N)n1 | -0.866% (inactive)
CC(COc1ccc(Oc2ccccc2)cc1)Oc1ccccn1 (stereo unspecified) | -1.19% (inactive)
ClCC(Cl)Cl | 0.185% (inactive)
CC(Oc1ccc(Oc2ncc(C(F)(F)F)cc2Cl)cc1)C(=O)O (stereo unspecified) | 1.7% (inactive)
N#CCBr | -0.839% (inactive)
CS(=O)(=O)c1cc(C(F)(F)F)ccc1C(=O)c1cnoc1C1CC1 | -0.619% (inactive)
CSc1nc(N=[N+]=[N-])nc(NC(C)C)n1 | -1.61% (inactive)
CCc1cc2c(s1)-n1c(C)nnc1CN=C2c1ccccc1Cl | 5.48% [at 42.5 µM] (inactive)
CCCCOC(=O)c1ccccc1N | 4.89% (inactive)
O=[N+]([O-])c1ccc2c3c(cccc13)CC2 | -0.169% (inactive)
CC(Cl)(Cl)[N+](=O)[O-] | 0.0382% (inactive)

Experiment: Caspase-3/7 induction in CHO-K1 cells by small molecules, qHTS cell viability counter screen (AID 1346979); further: nearly all actives have a fitted effect of over 35% in size; further: potency means the concentration at half of the fitted maximal effect
Conditions: CellTiter-Fluor fluorescence, 17 h; series mostly up to 92.4 µM; activity change, negative = cytotoxicity: at the top concentration
In short: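 Multiplexed with Caspase-Glo 3/7 in CHO-K1 cells, this counter screen added CellTiter-Fluor after 16hr of compound exposure and recorded fluorescence 1hr later.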

Compound | activity change, negative = cytotoxicity | Potency
COCC(=O)N(c1c(C)cccc1C)N1CCOC1=O | -1.06% (inactive) | –
CCCCOC(=O)[C@@H](C)Oc1ccc(Oc2ccc(C#N)cc2F)cc1 | 1.08% (inactive) | –
OCCBr | 0.432% (inactive) | –
O=NN1CCCCC1 | -0.768% (inactive) | –
CNC(=O)Oc1ccccc1C1OCCO1 | 3.69% (inactive) | –
Cc1nnc2n1-c1sc(CCC(=O)N3CCOCC3)cc1C(c1ccccc1Cl)=NC2 | 3.73% [at 42.5 µM] (inactive) | –
OC(Cn1cncn1)(c1ccc(F)cc1)c1ccccc1F (stereo unspecified) | 10.9% (inactive) | –
CC(C(=O)c1ccccc1)N(C)C (stereo unspecified) | 9.01% [at 42.5 µM] (inactive) | –
O=[N+]([O-])c1cccc2cccnc12 | 0.976% (inactive) | –
CC1=NNC(=O)N(/N=C/c2cccnc2)C1 | 5.84% (inactive) | –
C[C@]12CC[C@H]3[C@@H](CC=C4C[C@@H](O)CC[C@@]43C)[C@@H]1CC[C@@H]2O | 0.665% [at 42.5 µM] (inactive) | –
O=[N+]([O-])c1cc(Cl)c(Cl)c(Cl)c1 | -2.56% (inactive) | –
C[C@]1(O)CC[C@H]2[C@@H]3CCC4=CC(=O)CC[C@]4(C)[C@@]3(F)[C@@H](O)C[C@@]21C | -3.96% (inactive) | –
c1ccc(N2CCNCC2)cc1 | 13.5% [at 42.5 µM] (inactive) | –
O=C1c2ccccc2C(=O)c2ccccc21 | 11.3% [at 19 µM] (inactive) | –
ClC(Cl)Br | -0.36% (inactive) | –
OCCSCSCCO | 0.565% (inactive) | –
CCC(C)(C)c1cc(-n2nc3ccccc3n2)c(O)c(C(C)(C)CC)c1 | 0.862% (inactive) | –
CCCCc1ccc(O)cc1 | -1.98% (inactive) | –

Compound | activity change, negative = cytotoxicity | Potency
O=C1CN2CCOC2(c2ccccc2Cl)c2cc(Cl)ccc2N1 (stereo unspecified) | -1.47% [at 42.5 µM] (inactive) | –
CC(=O)CCc1ccc2c(c1)OCO2 | 12% (inactive) | –
O=C(O)c1cccc(Cl)c1 | 9.7% (inactive) | –
c1cc[c]([Hg][c]2ccccc2)cc1 | – | 68.6 µM (active)
[Cl][Sn]([Cl])([Cl])[Cl] | 1.51% (inactive) | –
CCCSC(=O)Cl | 0.0018% (inactive) | –
CNC(=O)O/N=C(\C)SC | 7.83% (inactive) | –
Cc1nc(N)nc(N)n1 | 3.17% (inactive) | –
CC(COc1ccc(Oc2ccccc2)cc1)Oc1ccccn1 (stereo unspecified) | 5.17% (inactive) | –
ClCC(Cl)Cl | 8.29% (inactive) | –
CC(Oc1ccc(Oc2ncc(C(F)(F)F)cc2Cl)cc1)C(=O)O (stereo unspecified) | -13.3% (inactive) | –
N#CCBr | 8.84% (inactive) | –
CS(=O)(=O)c1cc(C(F)(F)F)ccc1C(=O)c1cnoc1C1CC1 | 4.13% (inactive) | –
CSc1nc(N=[N+]=[N-])nc(NC(C)C)n1 | 8.17% (inactive) | –
CCc1cc2c(s1)-n1c(C)nnc1CN=C2c1ccccc1Cl | -3.24% [at 42.5 µM] (inactive) | –
CCCCOC(=O)c1ccccc1N | -11.7% (inactive) | –
O=[N+]([O-])c1ccc2c3c(cccc13)CC2 | -4.57% (inactive) | –
CC(Cl)(Cl)[N+](=O)[O-] | 0.312% (inactive) | –
